This note sets out measurements from PubChem BioAssay (NCATS).

Values joined by “and” are separate entries in the source; they are usually repeats but may differ in a detail not shown here. Equal values may be shown once. Records with an inconclusive call do not appear. A call without a number means that no potency is given here. A number with no mark means an inactive call. Active and inactive are the calls of the source. Calls follow the shape of the dose curve; as a rule, active = well fitted inhibition curve with a large enough effect; inconclusive = small, poorly fitted or top-dose-only effect; inactive = flat fitted curve, though single readings scatter. *1 amine or outer side, *2 acyl side, *3 side chain or, on linkers, in order; H or OH if unused. Where a SMILES comes first, the peptide text is derived from it. [ ]: non-standard residue; d: D form. X4 = CC(C)=CCc1cc(C(O)C(N[*:1])C(=O)[*:2])ccc1O

In test [1] the target is Calcium and integrin-binding protein 1 (Homo sapiens) (UniProt Q99828). The test can be described thus: Primary qHTS for Identification of Calcium Integrin Binding Protein 1 (CIB1) Competitor (AID 1508620).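 Also: GST tagged CIB1 binding a fluorescein labelled alphaIIb integrin peptide tracer; top concentration of the series differs between compounds.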 The method in brief:
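Fluorescence polarization competition: CIB1-GST (1 uM final) preincubated with compound 15 min at room temperature, then FITC-labeled alphaIIb peptide (100 nM final) added for another 15 min. Polarization read at Ex 480/Em 540.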
In general terms: Quantitative high-throughput screening tests each substance at several concentrations.

Test [2] in a line: Primary qHTS for inhibitors of nuclear receptor binding SET domain protein 2 (NSD2) in an isogenic RCH-ACV NSD2 p.E1099K mutant (9B) (AID 1645876). Also: nearly all actives have a fitted effect of over 70% in size. Also: potency is read from the fitted curve at half-maximal effect.

Calcium and integrin-binding protein 1 (Homo sapiens), sequence (Q99828 whole entry, looked up): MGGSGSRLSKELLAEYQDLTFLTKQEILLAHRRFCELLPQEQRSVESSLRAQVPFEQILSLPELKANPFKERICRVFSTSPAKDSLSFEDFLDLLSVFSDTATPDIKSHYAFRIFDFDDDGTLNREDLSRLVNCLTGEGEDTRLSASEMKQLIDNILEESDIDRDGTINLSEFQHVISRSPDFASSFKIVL

As for `C=C(C(=O)O)[C@H]1C[C@]2(C)[C@@H](O)CC[C@]23O[C@H]1C[C@@H]3C`, the Potency result in test [1] and in test [2] was “inactive” in each case.
For the compound `C[C@@H]1O[C@@H](O[C@H]2[C@H](OC(=O)[C@]34CCC(C)(C)C[C@H]3C3=CCC5[C@@]6(C)C[C@H](O)[C@H](O[C@@H]7O[C@H](CO)[C@@H](O)[C@H](O)[C@H]7O)[C@@](C)(CO)C6[C@H](O)C[C@@]5(C)[C@]3(C)CC4)OC[C@H](O)[C@@H]2O)[C@H](O)[C@H](O)[C@H]1O[C@@H]1OC[C@@H](O)[C@H](O[C@@H]2OC[C@](O)(CO)[C@H]2O)[C@H]1O` (some centres undefined), the activity change, negative = inhibition in test [1] was 3.34% [at 12.4 µM]. In addition, the activity change, negative = viability loss in test [2] is -10.4% [at 9.23 µM].
Turning to `NC1CCCCN(c2c(F)cc3c(=O)c(C(=O)O)cn(C4CC4)c3c2Cl)C1` (centres undefined), the Potency entry in test [1] and in test [2] was “inactive” in each case.
As for `CCNC(=O)Nc1ccc(-c2nc3c(c(N4CCOC[C@@H]4C)n2)CCN(c2ncccn2)C3)cc1`, the Potency entry in test [1] was “inactive”. Also, the Potency in test [2] was 72.8 nM (active).
On the same counts, the results for `CC(=O)O[C@H]1C[C@@](O)(C(C)C)C2[C@@H](OC(=O)c3ccc(O)cc3)C[C@@]3(C)O[C@H]3C[C@]21C` (some centres undefined) are “inactive” and “inactive”.
The matching figures for `CC(CO)C1CCC2(C)CC3C(CO)CC(O)C3C(C)(O)C/C=C/12` (centres undefined): “inactive” and “inactive”.
On the same counts, the results for `C/C=C1\[C@H](O[C@@H]2O[C@H](CO)[C@@H](O)[C@H](O)[C@H]2O)OC=C(C(=O)OC)[C@H]1CC(=O)OC[C@H]1O[C@@H](OCCc2ccc(O)cc2)[C@H](O)[C@@H](O)[C@@H]1O` are “inactive” and “inactive”.
For `C[C@@H]1O[C@@H](O[C@H]2[C@@H](OC(=O)[C@]34CCC(C)(C)CC3C3=CCC5[C@@]6(C)C[C@H](O)[C@H](O[C@@H]7O[C@H](C(=O)O)[C@@H](O)[C@H](O)[C@H]7O)[C@@](C)(C(=O)O)C6CC[C@@]5(C)[C@]3(C)CC4)OC[C@H](O)[C@@H]2O)[C@H](O)[C@H](O)[C@H]1O[C@@H]1OC[C@@H](O)[C@H](O)[C@H]1O` (some centres undefined), the Potency result in test [1] was “inactive”. Besides, the activity change, negative = viability loss in test [2] was -12% [at 9.23 µM].
Consider `CC/C=C\[C@H](O)[C@H](O)C1=C(C)C(=O)[C@]2(O1)C(=O)N[C@@](OC)(C(=O)c1ccccc1)[C@@H]2O`, for which the Potency entry in test [1] and in test [2] was “inactive” throughout.
Turning to `COc1ccc(-c2c(-c3cc(C(=O)O)ccn3)ncn2C)cc1`, the Potency entry in test [1] and in test [2] was “inactive” in each case.
In the case of `Cc1cc(N(C)C)ccc1-c1nc2ccc(-c3nc4ccc(N5CCN(C)CC5)cc4[nH]3)cc2[nH]1`, the Potency result in test [1] is “inactive”. Moreover, in test [2], the Potency was 578 nM (active).
The matching figures for `O=C(OCC1=CC(O)C2C=CO[C@@H](O[C@@H]3O[C@H](CO)[C@@H](O)[C@H](O)[C@H]3O)C12)c1ccccc1` (some centres undefined): “inactive” and “inactive”.
On to `CC(C)=CCc1cc(C(O)C2NC(=O)CNC(=O)C(Cc3c[nH]c4ccccc34)NC(=O)C3CCCN3C(=O)CNC(=O)C(C(C)C)NC(=O)CNC2=O)ccc1O` (centres undefined) (cyclo(G[X4]GVGPW); configuration not given here), for which the Potency entry in test [1] is “inactive”. Further, the activity change, negative = viability loss in test [2] is -11.5% [at 9.23 µM].
As to `CC(C)c1cc(C(=O)N2CC[C@@H](NC(=O)C3CC3)C2)n[nH]1`, the Potency entry in test [1] and in test [2] was “inactive” throughout.
In the case of `CC(=O)CCC1=C(C)C(O[C@@H]2O[C@H](CO)[C@@H](O)[C@H](O)[C@H]2O)C(O)CC1(C)C` (some centres undefined), the Potency entry in test [1] and in test [2] was “inactive” throughout.
Take `Cc1cc(O)c(-c2ccc([C@@H](C)CN(C)C)cc2)c2c1[nH]c(=O)c1sccc12`: the Potency result in test [1] was “inactive”. Moreover, in test [2], the Potency was 74.2 nM (active).
On the same counts, the results for `CC1(C)CCCC2(C)C(C(=O)O)=CCC12` (centres undefined) are “inactive” and “inactive”.
Take `CC(C)CC1NC(=O)C(C)NC(=O)C(CC(C)C)OC(=O)CCCNC1=O` (centres undefined): the Potency result in test [1] and in test [2] was “inactive” throughout.
Turning to `COc1cc(O)c2c(c1)C1=C[C@H](O)[C@@H](O)C[C@]1(C)OC2=O`, the Potency entry in test [1] and in test [2] was “inactive” each time.
With `CCN1CCN(Cc2ccc(NC(=O)c3ccc(C)c(NC(=O)c4cncc(-c5cccs5)c4)c3)cc2C(F)(F)F)CC1`, the Potency result in test [1] is “inactive”. In addition, the Potency in test [2] is 45.9 nM (active) and 166 nM (active).
As to `COc1cc2c(cc1OC)CC(=O)N(CCCNC[C@H]1Cc3cc(OC)c(OC)cc31)CC2`, the Potency result in test [1] and in test [2] was “inactive” each time.
`CC12CCC(=O)C=C1C(O)CC1C2C(O)CC2(C)C1CC[C@]2(O)C(=O)CO` (some centres undefined): the Potency result in test [1] is “inactive”. Besides, the outcome in test [2] is “inactive [at 9.23 µM]”.
Take `Cc1c2cc(c(C(=O)O)c1C)OC1OC(C(O)C(O)C1O)C(O)C(O)C1OC(O2)C(O)C(O)C1O` (centres undefined): the Potency entry in test [1] and in test [2] was “inactive” each time.
With `CC(=O)O[C@H]1[C@@H](O)[C@H](O[C@H]2[C@@H]3C=CO[C@@H](O[C@H]4O[C@@H](CO)[C@H](O)[C@@H](O)[C@@H]4O)[C@@H]3[C@@]3(CO)O[C@@H]23)O[C@@H](C)[C@@H]1OC(=O)/C=C/c1ccccc1`, the Potency result in test [1] and in test [2] was “inactive” each time.
As to `CC(=O)N1CCc2ccc(O)c(OC3OC(COC4OCC(O)(CO)C4O)C(O)C(O)C3O)c2C1Cc1ccc(O)cc1` (centres undefined), the Potency result in test [1] and in test [2] was “inactive” in each case.
In the case of `C=C1CCC2C(C)(C(=O)OC)CCCC2(C)C1CCC(C)CC(=O)O` (centres undefined), the Potency result in test [1] and in test [2] was “inactive” each time.
As to `C[C@H](NC(c1cccc(C[P+](=O)O)c1)[C@H](C)O)c1ccc(Cl)c(Cl)c1` (some centres undefined), the Potency entry in test [1] and in test [2] was “inactive” in each case.
